Measurements taken from PMC5540273 (PLoS ONE, 2017).

Tests used:
Conditions in all cases: concentration: 1 μM, replicates: in singlicate; n = 1
[1] = tested on: CDKL2
[2] = tested on: CDKL3
[3] = tested on: CDKL5
[4] = tested on: CHEK1
[5] = tested on: CHEK2
[6] = tested on: CIT
[7] = tested on: CLK1
[8] = tested on: CLK2
[9] = tested on: CLK3
[10] = tested on: CLK4
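Also: KINOMEscan kinase panel screen.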

Compound	%Inh [1] [%]	%Inh [2] [%]	%Inh [3] [%]	%Inh [4] [%]	%Inh [5] [%]	%Inh [6] [%]	%Inh [7] [%]	%Inh [8] [%]	%Inh [9] [%]	%Inh [10] [%]
COC(=O)c1cccc(NC(=O)NCCNc2ccnc(Nc3ccc(F)cc3)n2)c1 [GSK1379883]	5	0	0	0	5	35	15	0	14	42
FC(F)(F)c1ccc(-c2nn3ncccc3c2-c2ccnc(Nc3cccc(C(F)(F)F)c3)n2)cc1 [GW828205]	0	0	0	0	0	16	4	0	0	0
Cl.O=S(=O)(c1cccc(F)c1)c1ccc(Nc2ncnc3cc(Br)sc23)cc1Cl [GSK306886]	19	0	0	0	0	23	23	0	0	0
Fc1cccc(COc2ccc(Nc3ncnc4nn5ccccc5c34)cc2Cl)c1 [GW689066]	1	0	0	0	28	0	9	0	0	0
Oc1ccc2ncnc(Nc3ccc(OCc4ccccc4)cc3)c2c1 [GI262866]	0	0	7	8	23	0	37	0	21	19
Fc1ccc(Nc2nccc(-c3c(-c4ccc(Cl)cc4)nn4ncccc34)n2)cc1F [GW829058]	22	21	23	12	1	0	0	10	10	5
CC(=O)Nc1n[nH]c2ncc(-c3ccccc3)cc12 [SB-548492]	6	0	0	0	1	4	41	19	32	27
O=c1cc(N2CCOCC2)nc2n(Cc3cccc(Cl)c3)ccn12 [GSK2296823]	26	0	4	18	0	10	47	1	20	24
N#Cc1ccc(Oc2ccc(Nc3ncnc4cc[nH]c34)cc2Cl)cc1	15	3	14	4	19	22	25	19	3	21
CSc1ccc(NC2=C(c3ccccc3Cl)C(=O)NC2=O)cc1 [SB-342411]	14	0	0	0	0	23	74	88	43	53
CC(C)(C)OC(=O)NC1CCCN(c2cc(-c3ccc4c(N)n[nH]c4c3)nc(N)n2)C1 (stereo not drawn) [GSK2286096]	5	0	7	0	0	26	55	27	7	16
COc1cc2c(Nc3cccc(NC(=O)c4ccccc4)c3)ncnc2cc1OCCCN1CCOCC1 [GSK223810]	3	0	0	0	0	29	10	10	0	16
Cn1cc(-c2ccc3c(c2)CCN3C(=O)Cc2cccc(C(F)(F)F)c2)c2c(N)ncnc21 [GSK2606414]	15	0	0	19	0	11	22	0	0	19
Nc1nc(-c2ccccn2)c(-c2ccnc3ccccc23)s1 [GW548057]	24	0	0	0	46	6	14	16	30	40
FC(F)(F)c1ccc(-c2cc(-c3c[nH]nc3-c3ccccn3)ccn2)cc1 [GW599550]	21	0	0	0	16	37	8	4	5	29
COC(=O)c1c(-c2ccccc2)c2cc(Cl)ccc2c(=O)n1Cc1ccc(S(C)(=O)=O)cc1	0	0	33	0	10	4	3	0	10	10
CS(=O)(=O)CCNCc1nc(-c2ccc3ncnc(Nc4ccc(OCc5cccc(F)c5)c(Cl)c4)c3c2)cs1.Cl [GW583340]	2	0	0	0	0	23	33	0	12	0

Compound	%Inh [1] [%]	%Inh [2] [%]	%Inh [3] [%]	%Inh [4] [%]	%Inh [5] [%]	%Inh [6] [%]	%Inh [7] [%]	%Inh [8] [%]	%Inh [9] [%]	%Inh [10] [%]
O=C(Nc1ccccc1)Nc1ccc(Oc2ccc3nccn3n2)cc1	5	0	0	0	49	3	30	0	0	0
COc1ccc(NC(=O)c2ccc(-c3cc(-c4nnc(C)o4)ccc3C)cc2)cc1 [GW595885]	13	0	0	0	0	22	17	0	94.8	20
COc1ccc(Nc2nccc(N3CCC(NC(=O)Nc4ccc5c(c4)OCO5)C3)n2)cc1 (stereo not drawn) [GSK1379745]	8	0	0	1	0	0	15	1	9	19
CS(=O)(=O)CCNCc1ccc(-c2ccc3ncnc(Nc4ccc(OCc5ccccc5)c(Cl)c4)c3c2)o1.Cl [GW574783]	11	0	0	6	0	23	0	0	0	21
Nc1nc(-c2ccc3c(N)n[nH]c3c2)cc(N2CCCCC2)n1 [GSK2228768]	0	0	2	0	0	18	29	0	8	19
Cl.Cl.c1ccc(-c2cc3ccncc3cc2OC2CCNCC2)cc1 [GSK1122999]	10	0	7	3	0	55	64	32	4	71
COc1ccc(-c2oc3ncnc(N)c3c2-c2ccc(OC)cc2)cc1 [SB-589132]	2	0	2	0	0	0	29	0	0	0
NC(=O)c1sc(-n2cnc3ccccc32)cc1OCc1ccccc1F [GSK1024306]	22	0	0	0	0	39	37	0	0	42
C[C@@H]1CCN(C(=O)CO)C[C@@H]1N(C)c1ncnc2[nH]ccc12	2	0	0	0	1	0	3	6	0	0
Nc1nc(-c2ccc3c(N)n[nH]c3c2)cc(N2CCC[C@@H](C(=O)Nc3ccccc3)C2)n1.O=C(O)C(F)(F)F.O=C(O)C(F)(F)F [GSK2288359]	6	0	2	0	0	23	45	29	8	21
COc1cc2ncnc(Nc3ccc(OCc4ccccc4Br)c(Cl)c3)c2cc1OC.Cl [GI261590]	26	2	0	0	47	29	28	0	0	17
O=C(c1ccc(-c2cc(-c3c[nH]nc3-c3ccccn3)ccn2)cc1)N1CCCC1 [GW792479]	24	3	0	0	0	18	0	8	0	0
Cc1ccc(C)c(NC(=O)NCCNc2ccnc(Nc3ccc(F)cc3)n2)c1 [GSK1379878]	0	0	0	5	0	8	23	0	0	0
Cc1ccc(NC(=O)c2cccc(C#N)c2)cc1-c1ccc(C(=O)Nc2ccncc2)cc1 [GSK1398463]	40	0	11	19	0	47	29	0	23	24
Cc1ccc(O)cc1Nc1cc(C(F)(F)F)nc2ccc(-c3ccncc3)cc12 [GW630823]	0	0	0	34	0	0	40	16	0	20
CCCc1ccc(S(=O)(=O)NC2CCN(c3ccnc(Nc4ccc(OC)cc4)n3)C2)cc1 (stereo not drawn) [GSK1379737]	19	0	0	0	15	32	23	0	0	6
